Source: PubChem BioAssay (Tox21)
Results filed as inconclusive are left out. Active and inactive are the calls of the source. Unless noted, calls follow the shape of the dose curve; as a rule, active = well fitted curve in the direction sought with a large enough effect in the repeat runs; inconclusive = weak or mixed curves; inactive = no such curve, though single readings can be large; an effect the other way counts as inactive or inconclusive.

Experiments:
[1] = qHTS assay to identify small molecule antagonists of the vitamin D receptor (VDR) signaling pathway - cell viability counter screen (AID 743225); also: % is scaled to controls: 0 for no effect and ±100 for the full control effect; nearly all actives have a fitted effect of over 50% in size
Summary of the method: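 Cytotoxicity counter screen read by CellTiter-Glo luminescence (30 min, room temperature) in the same wells as the VDR-bla antagonist readout. HEK 293T VDR-UAS-bla cells had 16 h at 37C with compound and 3 nM (final) 1-alpha,25-dihydroxyvitamin D3, then 2 h with FRET substrate.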

[2] = qHTS assay to identify small molecule agonists of the NFkB signaling pathway - cell viability counter screen (AID 1159515; calls by dose curve; also: nearly all actives have a fitted effect of over 55% in size; also: potency is read from the fitted curve at half-maximal effect)
Summary of the method: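 NFkB-bla ME-180 cells, 2,000/well, were plated overnight at 37 C, 5% CO2, then exposed to compounds in DMSO for 5 hr. After the bla FRET read, CellTiter-Glo was added to the same wells; luminescence was read after 30 min at room temperature.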

[3] = qHTS assay to identify small molecule agonists of the endoplasmic reticulum stress response signaling pathway (AID 1159516; active = well fitted activation curve with a large enough effect in the signal ratio in the repeat runs, not every such curve was filed as active; the % refers to the signal ratio; also: % is scaled to controls: 0 for no effect and ±100 for the full control effect)
Summary of the method: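 CellSensor ESRE-bla HeLa cells, carrying a beta-lactamase reporter driven by the ER stress response element, were plated overnight and exposed to compounds for 5 hr at 37 C. Reporter activity was read as FRET substrate fluorescence after 2 hr at room temperature.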

[4] = qHTS assay to identify small molecule agonists of the endoplasmic reticulum stress response signaling pathway - cell viability counter screen (AID 1159517; calls by dose curve; also: series mostly up to about 61 µM; % is scaled to controls: 0 for no effect and ±100 for the full control effect; nearly all actives have a fitted effect of over 50% in size)
Summary of the method: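 ESRE-bla HeLa cells, 1,500 per well, seeded overnight then treated with compounds for 5 hr at 37 C. After the beta-lactamase read, viability in the same wells is measured by CellTiter-Glo luminescence after 30 min at room temperature.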

[5] = qHTS assay to identify small molecule antagonists of the retinoid-related orphan receptor gamma (ROR-gamma) signaling pathway - cell viability counter screen (AID 1159520); also: % is scaled to controls: 0 for no effect and ±100 for the full control effect; nearly all actives have a fitted effect of over 50% in size
Summary of the method: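 Tet-on ROR gamma CHO cells were given compounds for 2 hr, then doxycycline hyclate at 1 uM final, and incubated 16 hr at 37 C. Viability was measured as ATP content by CellTiter-Glo luminescence.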

[6] = biological target: Nuclear receptor ROR-gamma (Homo sapiens) (UniProt P51449); test: qHTS assay to identify small molecule antagonists of the retinoid-related orphan receptor gamma (ROR-gamma) signaling pathway (AID 1159521; also: nearly all actives have a fitted effect of over 50% in size; also: potency is read from the fitted curve at half-maximal effect)
Summary of the method: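 Antagonist read-out: drop in luminescence (ONE-Glo) from an RORE-LUC reporter in CHO cells with doxycycline-inducible ROR-gamma; 2 hr compound pretreatment, 1 uM doxycycline, 16 hr incubation at 37 C.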

[7] = qHTS assay to identify small molecule agonists of the AP-1 signaling pathway (AID 1159526; calls by dose curve; also: % is scaled to controls: 0 for no effect and ±100 for the full control effect)
[8] = biological target: Retinoic acid receptor RXR-alpha (Homo sapiens) (UniProt P19793); test: qHTS assay to identify small molecule agonists of the RXR signaling pathway (AID 1159527; calls by dose curve; also: % is scaled to controls: 0 for no effect and ±100 for the full control effect; nearly all actives have a fitted effect of over 35% in size)
Summary of the method: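 Agonist-mode beta-lactamase reporter assay: HEK 293T RXR-alpha-UAS-bla cells treated 16 hr at 37 C with compounds, 9-cis retinoic acid as positive control. LiveBLAzer FRET substrate, 405 nm excitation, 460/530 nm emission.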

[9] = qHTS assay to identify small molecule agonists of the RXR signaling pathway - cell viability counter screen (AID 1159529); also: nearly all actives have a fitted effect of over 50% in size; also: potency is read from the fitted curve at half-maximal effect
Summary of the method: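 CellTiter-Glo luminescence gave viability in the wells also read for beta-lactamase. Cells (RXR-alpha-UAS-bla HEK 293T, 2% charcoal-stripped FBS medium) had 5 hr plating, then 16 hr compound exposure at 37 C; tetraoctyl ammonium bromide served as positive control.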

[10] = qHTS assay to identify small molecule antagonists of the retinoid acid receptor (RAR) signaling pathway - cell viability counter screen (AID 1159551); also: % is scaled to controls: 0 for no effect and ±100 for the full control effect; nearly all actives have a fitted effect of over 35% in size
Summary of the method: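 C3RL4 cells were seeded overnight at 37 C, then treated with compounds plus 1 uM (final) retinol for 6 h at 37 C. Viability was read as ATP by CellTiter-Glo luminescence after 30 min at room temperature.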

[11] = qHTS assay to identify small molecule antagonists of the retinoic acid receptor (RAR) signaling pathway (AID 1159552)
Summary of the method: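 Luminescent RARE reporter read-out in C3RL4 cells: 6 hr co-treatment at 37 C of test compounds with retinol at 1 uM final. Cells plated overnight beforehand; luciferase reagent incubated 30 min at room temperature before reading.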

[12] = qHTS assay to identify small molecule agonists of the retinoic acid receptor (RAR) signaling pathway (AID 1159553); also: % is scaled to controls: 0 for no effect and ±100 for the full control effect
Summary of the method: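 C3RL4 cells carrying a RARE luciferase reporter were plated overnight at 37 C, then exposed to compounds in DMSO for 6 hr at 37 C and 5% CO2. Luminescence was read 30 min after luciferase reagent addition at room temperature.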

[13] = qHTS assay to identify small molecule antagonists of the estrogen related receptor (ERR) signaling pathway from Tox21 library - cell viability counter screen (AID 1224834); also: nearly all actives have a fitted effect of over 30% in size; also: potency is read from the fitted curve at half-maximal effect
Summary of the method: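 ERR reporter cells were plated 6 h before compound addition, then exposed to test compounds in DMSO for 17.5 h at 37 C. Viability was read as CellTiter-Fluor fluorescence after a 30-minute incubation at 37 C.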

[14] = qHTS assay to identify small molecule agonists of the AP-1 signaling pathway - cell viability counter screen (AID 1159525; calls by dose curve; also: nearly all actives have a fitted effect of over 55% in size)
Summary of the method: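 AP-1-bla ME-180 cells in Opti-MEM with 0.5% dialyzed FBS, compound exposure 5 h at 37 C in 15-point titration. Viability read in the same wells as ATP content by CellTiter-Glo luminescence, normalised to tetra-n-octylammonium bromide and DMSO controls.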

[15] = qHTS assay to identify small molecule antagonists of the estrogen related receptor (ERR) signaling pathway - cell viability counter screen (AID 1224818);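 also: series mostly up to about 46 µM; viability measured after 17.5 h of compound exposure; % is scaled to controls: 0 for no effect and ±100 for the full control effect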
Summary of the method: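 ERR reporter cells plated 6 h at 37 C/5% CO2, then compounds in DMSO pin-transferred and incubated 17.5 h at 37 C. Viability read as CellTiter-Fluor fluorescence after 30 min at 37 C.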

[16] = qHTS assay to identify small molecule antagonists of the estrogen related receptor (ERR) signaling pathway (AID 1224819)
Summary of the method: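 ERR reporter cells were plated at 2,000 cells/well and left 6 h at 37 C/5% CO2 before pin-tool transfer of compounds in DMSO. After 18 h at 37 C, One-Glo was added and luminescence was read 30 min later at room temperature.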

[17] = qHTS assay to identify small molecule agonists of the estrogen related receptor (ERR) signaling pathway (AID 1224820); also: % is scaled to controls: 0 for no effect and ±100 for the full control effect
Summary of the method: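 ERR reporter cell line (from NTP), 2,000 cells/well, incubated 6 h before compound addition, then 18 h at 37 C. Luminescence measured 30 min after One-Glo reagent at room temperature.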

[18] = tested on: estrogen-related receptor alpha (ERRalpha) with PGC-1alpha coactivator, human; test: qHTS assay to identify small molecule antagonists of the estrogen related receptor signaling pathway with the pleiotropic PPARgamma coactivator (PGC) (AID 1224821; calls by dose curve)
Summary of the method: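 PGC/ERR reporter cell line, plated 6 h before compound addition, then exposed 18 h at 37 °C. Luciferase activity read by luminescence 30 min after One-Glo addition; decrease indicates antagonism.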

[19] = qHTS assay to identify small molecule antagonists of the estrogen related receptor signaling pathway with the pleiotropic PPARgamma coactivator (PGC) cell viability counter screen (AID 1224822)
Summary of the method: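 PGC/ERR cells were seeded at 2,000 cells/well, rested 6 h at 37 C/5% CO2, then given compounds in DMSO by pin tool and incubated 17.5 h at 37 C. Viability came from CellTiter-Fluor fluorescence after 30 min.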

[20] = qHTS assay to identify small molecule agonists of the estrogen related receptor signaling pathway with the pleiotropic PPARgamma coactivator (PGC) (AID 1224823); also: % is scaled to controls: 0 for no effect and ±100 for the full control effect
Summary of the method: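 PGC/ERR reporter cells seeded 6 h, then exposed to compounds (23 nL in DMSO) for 18 h at 37 C. One-Glo luciferase luminescence read after 30 min at room temperature.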

Sequence of Retinoic acid receptor RXR-alpha (Homo sapiens) (P19793 whole entry, looked up): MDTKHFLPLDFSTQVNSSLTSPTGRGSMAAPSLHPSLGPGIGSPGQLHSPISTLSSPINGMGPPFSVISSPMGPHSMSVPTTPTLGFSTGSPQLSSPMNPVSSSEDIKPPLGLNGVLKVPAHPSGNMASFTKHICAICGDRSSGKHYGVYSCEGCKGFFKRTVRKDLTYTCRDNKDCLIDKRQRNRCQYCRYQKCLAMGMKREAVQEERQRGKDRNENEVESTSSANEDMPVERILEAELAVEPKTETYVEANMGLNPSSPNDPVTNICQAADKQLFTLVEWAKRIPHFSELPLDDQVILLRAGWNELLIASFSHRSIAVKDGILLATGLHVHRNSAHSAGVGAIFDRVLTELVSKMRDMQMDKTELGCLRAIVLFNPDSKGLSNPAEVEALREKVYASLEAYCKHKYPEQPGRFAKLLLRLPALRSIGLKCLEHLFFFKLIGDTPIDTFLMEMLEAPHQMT

C[Si](C)(CCCN)O[Si](C)(C)CCCN
inactive: Potency [1] | Potency [2] | Potency [3] | Potency [4] | Potency [5] | Potency [6] | Potency [7] | Potency [8] | Potency [9] | Potency [10] | Potency [11] | Potency [12] | Potency [13]

C1CCCNCCC1
inactive: Potency [1] | Potency [2] | Potency [3] | Potency [4] | Potency [5] | Potency [6] | Potency [7] | Potency [8] | Potency [9] | Potency [13]

CN1CCC(N(Cc2cccs2)c2ccccc2)CC1
inactive: Potency [1] | Potency [2] | Potency [3] | Potency [4] | Potency [5] | Potency [6] | Potency [14]

CCCOC(C(=O)OC1CCN(C)CC1)(c1ccccc1)c1ccccc1
inactive: Potency [1] | Potency [2] | Potency [3] | Potency [4] | Potency [5] | Potency [14] | Potency [10]
active: Potency [6] 13.3 µM

O=C(CS)Nc1ccccc1
inactive: Potency [1] | Potency [2] | Potency [3] | Potency [4] | Potency [5] | Potency [6] | Potency [7] | Potency [9] | Potency [10] | Potency [13]

Cc1oc2c(NC(=O)c3c(Cl)cccc3Cl)cccc2c1C(C)(C)O
inactive: Potency [2] | Potency [3] | Potency [4] | Potency [5] | Potency [7] | Potency [10] | Potency [11] | Potency [12]
active: Potency [6] 27.3 µM | Potency [13] 43.3 µM

Cc1ccccc1S(=O)(=O)O
inactive: Potency [1] | Potency [2] | Potency [3] | Potency [4] | Potency [5] | Potency [6] | Potency [7] | Potency [8] | Potency [9] | Potency [10] | Potency [11] | Potency [12] | Potency [13]

O=C(OCCCCCCOC(=O)c1ccccc1)c1ccccc1
inactive: Potency [1] | Potency [2] | Potency [3] | Potency [4] | Potency [5] | Potency [6] | Potency [14] | Potency [10] | Potency [11] | Potency [13]

Clc1ccc2c(c1)CCc1cccnc1C2=C1CCNCC1
inactive: Potency [2] | Potency [3] | Potency [4] | Potency [5] | Potency [6] | Potency [7] | Potency [10] | Potency [13]

Cc1cccc(C)c1OCC(=O)N[C@@H](Cc1ccccc1)[C@@H](O)C[C@H](Cc1ccccc1)NC(=O)[C@H](C(C)C)N1CCCNC1=O
active: Potency [2] 19 µM | Potency [6] 29.8 µM | Potency [9] 23.9 µM | Potency [13] 21.1 µM
inactive: Potency [1] | Potency [3] | Potency [4] | Potency [5] | Potency [7] | Potency [10] | Potency [11] | Potency [12]

COc1cc2c(cc1OC)C(C(C(=O)N(CCc1ccc(OC)c(OC)c1OC)CCc1ccc(OC)c(OC)c1OC)c1ccccc1)=NCC2 (configuration not stated)
inactive: Potency [1] | Potency [2] | Potency [3] | Potency [4] | Potency [5] | Potency [6] | Potency [7] | Potency [8] | Potency [9] | Potency [10] | Potency [11] | Potency [12]
active: Potency [13] 23.7 µM

CN(C)CCOC(c1ccccc1)c1ccc(Br)cc1 (configuration not stated)
inactive: Potency [1] | Potency [2] | Potency [3] | Potency [4] | Potency [5] | Potency [6] | Potency [14] | Potency [10] | Potency [13]

NC(N)=NCCC[C@H](N)C(=O)O
inactive: viability change, negative = cytotoxic [1] -1.77% [at 6.95 µM] | activity, negative = cytotoxic [2] 7.11% [at 6.95 µM] | activation [3] 0.874% [at 6.95 µM] | activity change, negative = cytotoxicity [4] -7.79% [at 6.95 µM] | activity, negative = cytotoxicity [5] 0.0529% [at 8.39 µM] | activity change, negative = inhibition [6] -5.21% [at 8.39 µM] | activation [7] 2.4% [at 6.97 µM] | activation [8] 7.8% [at 6.98 µM] | activity change, negative = cytotoxicity [9] 6.89% [at 6.97 µM] | activity, negative = inhibition [11] 5.45% [at 8.39 µM] | activation [12] 0.0873% [at 8.36 µM] | outcome [15] | Potency [16] | outcome [17] | Potency [18] | outcome [19] | outcome [20] | viability change, negative = cytotoxic [13] 3.84% [at 8.39 µM]

COc1cc(Cl)c(OC)cc1N
inactive: Potency [1] | Potency [2] | Potency [3] | Potency [4] | Potency [5] | Potency [14] | Potency [7] | Potency [8] | Potency [9] | Potency [10] | Potency [11] | Potency [12] | Potency [13]

Cc1ccc(C(C)OC(=O)C2(C)CCC(C(=O)O)C2(C)C)cc1 (configuration not stated)
inactive: Potency [1] | Potency [2] | Potency [3] | Potency [4] | Potency [5] | Potency [14] | Potency [7] | Potency [8] | Potency [9] | Potency [10] | Potency [11] | Potency [12] | Potency [13]

COc1cc2nc(Cl)nc(N)c2cc1OC
inactive: Potency [1] | Potency [2] | Potency [3] | Potency [4] | Potency [5] | Potency [14] | Potency [7] | Potency [8] | Potency [9] | Potency [10] | Potency [11] | Potency [12] | Potency [13]

O=P(O)(OCc1ccccc1)OCc1ccccc1
inactive: Potency [2] | Potency [3] | Potency [4] | Potency [5] | Potency [14] | Potency [7] | Potency [8] | Potency [9] | Potency [10] | Potency [11] | Potency [13]

O=C(O)CC(=O)C(=O)O
inactive: Potency [1] | Potency [2] | Potency [3] | Potency [4] | Potency [5] | Potency [14] | Potency [7] | Potency [8] | Potency [9] | Potency [10] | Potency [11] | Potency [12] | Potency [13]

C/C=C(/C(=C/C)c1ccc(OC(C)=O)cc1)c1ccc(OC(C)=O)cc1
inactive: Potency [1] | Potency [2] | Potency [3] | Potency [4] | Potency [5] | Potency [6] | Potency [9] | Potency [10] | Potency [12] | Potency [13]

CCN(CC)CCOC(=O)C(c1ccccc1)C1CCCCC1 (configuration not stated)
active: Potency [13] 29.8 µM
inactive: Potency [1] | Potency [2] | Potency [3] | Potency [4] | Potency [5] | Potency [6] | Potency [12]
